Several values for one entry are separate records, joined by “and”; a condition that tells them apart may be missing. Identical values can stand only once. Activity calls are given as the source filed them. How the source made its calls: active means hit-call score of the fitted dose curve at least 0.9, where 1 is the maximum; inactive means score below 0.9.
read-out: Pselectin, SELP (gene 6403); assay: BSK_4H_Pselectin: BioMAP Diversity Plus: 4H Assay for Pselectin Biomarker Activity (AID 2283026); settings: primary human endothelial cells (HUVEC); actives raise or lower the signal
Method: BSK_4H is a cell-based, multiplexed-readout assay that uses umbilical vein endothelium, a human vascular primary cell, with measurements taken at 24 hours after chemical dosing in a 96-well plate.BSK_4H_Pselectin is an assay component measured in the BSK_4H assay. It measures P-Selectin antibody related to regulation of gene expression using ELISA technology.Data from the assay component BSK_4H_Pselectin was analyzed into 1 assay endpoint. This assay endpoint, BSK_4H_Pselectin, was analyzed with bidirectional fitting relative to DMSO as the negative control and baseline of activity. Using a type of binding reporter, gain or loss-of-signal activity can be used to understand changes in the signaling as they relate to the gene SELP. Furthermore, this assay endpoint can be referred to as a primary readout, because this assay has produced multiple assay endpoints where this one serves a signaling function. To generalize the intended target to other relatable targets, this assay endpoint is annotated to the cell adhesion molecules intended target family, where the subfamily is selectins.
The levels of cell surface (or secreted, indicated by the prefix "s") biomarker endpoints were measured by ELISA. Overt cytotoxicity to cells in confluent adherent cultures (all systems other than the BT system) was assessed by measuring total protein levels using sulforhodamine B (SRB) staining in parallel cultures at the time of biomarker measurements, indicated as SRB endpoints. For proliferation assays for adherent cell types, individual cell types are cultured at sub-confluence and relative cell numbers quantified by SRB staining at time points optimized for each system (48 h: 3C and CASM3C systems; 72 h: BT and HDF3CGF systems; 96 h: SAg system). SRB was performed by staining cells with 0.1% SRB after fixation with 10% TCA and reading wells at 560 nm.Viability and proliferation of PBMC (T cells) was quantified by Alamar Blue reduction for the SAg and BT systems. For PBMC viability (referred to as PBMC Cytotoxicity within the assay endpoint names), cells were plated (75,000/well in a 96-well plate) and then chemical samples added for 1 h before addition of activators, SEB and TSST-1 (20 ng/mL final concentration each). Cells were incubated for 90 h. Then, Alamar Blue (20 uL/well) (Invitrogen, Cat DAL1100) was added for 6 h, and the plates were read with a fluorescence microplate reader at 546/580 nm (excitation/emission). For PBMC proliferation, cells were plated and activated as above but incubated for only 16 h prior to addition of Alamar Blue. Plates were read after 6 h.

| Compound | outcome | AC50 |
| --- | --- | --- |
| CCCCC(CC)COC(=O)c1ccccc1C(=O)O (stereo not given) | inactive | – |
| S=C(S)NCCNC(=S)S.[Mn+2].[S-]C([S-])=NCCN=C([S-])[S-].[Zn+2] | inactive | – |
| CCOC(=O)[C@H](C)Oc1ccc(Oc2nc3ccc(Cl)cc3o2)cc1 | inactive | – |
| C=CCOC(Cn1ccnc1)c1ccc(Cl)cc1Cl (stereo not given) | inactive | – |
| CCSC(=O)N(CC(C)C)CC(C)C | inactive | – |
| C#C[C@]1(O)CC[C@H]2[C@@H]3CCC4=CC(=O)CC[C@@H]4[C@H]3CC[C@@]21CC | inactive | – |
| O=C(c1ccc(O)cc1O)c1ccc(O)cc1O | inactive | – |
| CCCCCOC(=O)COc1cc(N2C(=O)C3=C(CCCC3)C2=O)c(F)cc1Cl | inactive | – |
| COc1c(Cl)ccc(Cl)c1C(=O)O | inactive | – |
| CCC(O)=C1C(=O)CC(C(=O)O)CC1=O (stereo not given) | inactive | – |
| COc1nc(C)nc(NC(=O)NS(=O)(=O)c2ccccc2OCCCl)n1 | inactive | – |
| CC(=O)[C@H]1CC[C@H]2[C@@H]3CCC4=CC(=O)CC[C@]4(C)[C@H]3CC[C@]12C | – | 31.9 µM (active) |
| CCCN(CCC)c1c([N+](=O)[O-])cc(C(F)(F)F)c(N)c1[N+](=O)[O-] | – | 30.3 µM (active) |
| N#CSCSc1nc2ccccc2s1 | – | 1.24 µM (active) and 5.49 µM (active) |
| CCCCOC(=O)[C@@H](C)Oc1ccc(Oc2ccc(C(F)(F)F)cn2)cc1 | inactive | – |
| CCCCCCC(C)OC(=O)COc1nc(F)c(Cl)c(N)c1Cl (stereo not given) | – | 30.8 µM (active) |
| CCOC(=O)C(C)Oc1ccc(Oc2cnc3cc(Cl)ccc3n2)cc1 (stereo not given) | inactive | – |
| CCCCOCCOCCOCc1cc2c(cc1CCC)OCO2 | inactive | – |
| CCCCC(CC)CN1C(=O)C2C3C=CC(C3)C2C1=O (stereo not given) | inactive | – |
| N[C@@H](Cc1cc(I)c(Oc2ccc(O)c(I)c2)c(I)c1)C(=O)O | inactive | – |

| Compound | outcome | AC50 |
| --- | --- | --- |
| CC(C)CCCCCCc1ccc(O)cc1 | – | 9.15 µM (active) |
| CCCN(CCC)C(=O)SCC | inactive | – |
| CCOC(=O)C(C)Oc1ccc(Oc2nc3ccc(Cl)cc3o2)cc1 (stereo not given) | inactive | – |
| COC(=O)c1ccc(I)cc1S(=O)(=O)NC(=O)Nc1nc(C)nc(OC)n1 | inactive | – |
| c1ccc(Nc2ccccc2)cc1 | inactive | – |
| COC(=O)c1c(Cl)nn(C)c1S(=O)(=O)NC(=O)Nc1nc(OC)cc(OC)n1 | inactive | – |
| S=C([S-])NCCNC(=S)[S-].[Mn+2] | – | 27.8 µM (active) |
| CC(C)(c1ccc(O)cc1)c1ccc(O)cc1 | inactive | – |
| Oc1ccc(C(c2ccc(O)cc2)C(Cl)(Cl)Cl)cc1 | – | 20 µM (active) |
| CCNc1nc(N)nc(Cl)n1 | inactive | – |
| CCCCOC(=O)C(C)Oc1ccc(Oc2ccc(C(F)(F)F)cn2)cc1 (stereo not given) | inactive | – |
| O=C(O)c1ccccc1 | inactive | – |
| C[C@]12C[C@H](O)[C@H]3[C@@H](CCC4=CC(=O)CC[C@@]43C)[C@@H]1CC[C@@H]2C(=O)CO | inactive | – |
| COC(=O)c1ccccc1C(=O)O | inactive | – |
| CCN(Cc1c(F)cccc1Cl)c1c([N+](=O)[O-])cc(C(F)(F)F)cc1[N+](=O)[O-] | inactive | – |
| Cc1nn(C)c(Oc2ccccc2)c1C=NOCc1ccc(C(=O)OC(C)(C)C)cc1 | – | 12.9 µM (active) |
| COC(=O)c1cccc(C)c1S(=O)(=O)NC(=O)Nc1nc(OCC(F)(F)F)nc(N(C)C)n1 | inactive | – |
| CCOC(=O)c1ccc(O)cc1 | inactive | – |
| CC1(C)C(C=C(Cl)Cl)C1C(=O)OCc1cccc(Oc2ccccc2)c1 (stereo not given) | inactive | – |
| COCCO | inactive | – |
